Molecules are shown by their SMILES. Where “and” joins values, the source holds several entries; their conditions need not be identical. Equal entries are not always repeated. The panel holds about 83,000 compounds, 20% with a hit somewhere; the sample as a whole holds those more often.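 Single-concentration screen, 48 h exposure, 96-well plates. Endpoint: percent growth. Below 10 = active.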 Calls of active or inactive are those of the source.

In PubChem BioAssay (NCI) one finds growth data, which are given here for 7 molecules.

Test systems include HCT-15 colon; SNB-75 CNS; SNB-19 CNS; U251 CNS; PC-3 prostate; SK-MEL-5 melanoma; UACC-62 melanoma; LOX IMVI melanoma; SK-MEL-28 melanoma; SK-MEL-2 melanoma; EKVX NSCLC; SN12C renal; UO-31 renal; TK-10 renal; ACHN renal; A498 renal; CCRF-CEM leukemia; MOLT-4 leukemia; CAKI-1 renal.
Assay in all cases: NCI-60 one-dose screen, 48 h (100 = growth as untreated, 0 = no growth, -100 = all killed)
Holding throughout (settings): 10 µM unless noted

In the case of `NS(=O)(=O)OCC1OC(n2cnc3cncnc32)C(O)C1O` (centres undefined), the growth in the assay on HCT-15 colon was 22% [0.1 µM] (inactive) and 8.65% [0.1 µM] (active); in the assay with SNB-75 CNS it was 32.3% [0.1 µM] (inactive) and 40.4% [0.1 µM] (inactive); in the assay on SNB-19 CNS, -4.22% [0.1 µM] (active) and 0.183% [0.1 µM] (active); in the assay with U251 CNS, -11.8% [0.1 µM] (active); in the assay on PC-3 prostate, 21% [0.1 µM] (inactive) and 17.8% [0.1 µM] (inactive); in the assay with SK-MEL-5 melanoma, 49.4% [0.1 µM] (inactive). For the same molecule, the growth in the assay on UACC-62 melanoma was 44.2% [0.1 µM] (inactive) and 42.4% [0.1 µM] (inactive); with LOX IMVI melanoma, 5.02% [0.1 µM] (active) and 5.99% [0.1 µM] (active); with SK-MEL-28 melanoma it was 38.5% [0.1 µM] (inactive) and 37.4% [0.1 µM] (inactive); in the assay with SK-MEL-2 melanoma, 30.5% [0.1 µM] (inactive) and 21.3% [0.1 µM] (inactive); in the assay on EKVX NSCLC it was 69.5% [0.1 µM] (inactive); in the assay with SN12C renal, -10.2% [0.1 µM] (active) and -29.3% [0.1 µM] (active). For the same molecule, the growth in the assay on UO-31 renal was -2.13% [0.1 µM] (active) and 19.4% [0.1 µM] (inactive); in the assay with TK-10 renal, 18.5% [0.1 µM] (inactive) and 13% [0.1 µM] (inactive); with ACHN renal, 13.3% [0.1 µM] (inactive) and 14.6% [0.1 µM] (inactive); in the assay with A498 renal it was -5.51% [0.1 µM] (active) and -5.14% [0.1 µM] (active); with CCRF-CEM leukemia, 11.4% [0.1 µM] (inactive) and -1.11% [0.1 µM] (active); with MOLT-4 leukemia it was 0.572% [0.1 µM] (active) and -5.43% [0.1 µM] (active).

Take `Cc1ccc2c(c1)C(C)Cc1c(ncnc1-n1cnc3cc(C)ccc31)N2C` (centres undefined): the growth is 12.3% (inactive) with HCT-15 colon; 60.3% (inactive) in the assay on SNB-75 CNS; 37.8% (inactive) with SNB-19 CNS; 6.82% (active) in the assay on U251 CNS; 24.5% (inactive) in the assay on PC-3 prostate; -24.2% (active) with SK-MEL-5 melanoma. Moreover, the growth was 30.6% (inactive) in the assay on UACC-62 melanoma; 25.7% (inactive) with LOX IMVI melanoma; 53.1% (inactive) in the assay on SK-MEL-28 melanoma; -1.91% (active) with SK-MEL-2 melanoma; 47.2% (inactive) with EKVX NSCLC; 31.6% (inactive) with SN12C renal. For the same molecule, the growth was 48.7% (inactive) in the assay with TK-10 renal; 26.6% (inactive) in the assay with ACHN renal; 24.6% (inactive) with CAKI-1 renal; 12.2% (inactive) in the assay on A498 renal; 11.4% (inactive) in the assay on CCRF-CEM leukemia; 12% (inactive) in the assay with MOLT-4 leukemia.

Turning to `COc1ccc(CN2CCc3c(Cl)nc(N)nc3C2=O)c(OC)c1`, the growth was -36.7% [100 µM] (active) in the assay on HCT-15 colon; 4.5% [100 µM] (active) in the assay with SNB-75 CNS; 33.9% [100 µM] (inactive) with SNB-19 CNS; 4.76% [100 µM] (active) with U251 CNS; 12% [100 µM] (inactive) with PC-3 prostate; -55.7% [100 µM] (active) in the assay on SK-MEL-5 melanoma. The growth was -24.5% [100 µM] (active) in the assay on UACC-62 melanoma; -56.1% [100 µM] (active) in the assay with SK-MEL-28 melanoma; -30.2% [100 µM] (active) in the assay on SK-MEL-2 melanoma; 5.84% [100 µM] (active) in the assay with EKVX NSCLC; 17.2% [100 µM] (inactive) in the assay on SN12C renal; 27.9% [100 µM] (inactive) in the assay with UO-31 renal. Further, the growth with TK-10 renal was 22.2% [100 µM] (inactive); in the assay on ACHN renal, 32.3% [100 µM] (inactive); with A498 renal, 35.7% [100 µM] (inactive); with CCRF-CEM leukemia, 3.61% [100 µM] (active); in the assay with MOLT-4 leukemia it was 13% [100 µM] (inactive).

With `COc1cc(/C=C2/C=C(c3ccc(C(C)(C)C)cc3)N(CCc3ccc(S(N)(=O)=O)cc3)C2=O)cc(OC)c1OC`, the growth is 30.3% (inactive) in the assay with HCT-15 colon; 65.9% (inactive) in the assay with SNB-75 CNS; 69% (inactive) in the assay on SNB-19 CNS; 41.7% (inactive) in the assay with U251 CNS; 8.07% (active) with PC-3 prostate; 32.1% (inactive) in the assay with SK-MEL-5 melanoma. The growth with UACC-62 melanoma is 59% (inactive); with LOX IMVI melanoma it was 42.2% (inactive); in the assay on SK-MEL-28 melanoma, 61.9% (inactive); with SK-MEL-2 melanoma it was 79.2% (inactive); in the assay with EKVX NSCLC, 51.3% (inactive); in the assay with SN12C renal, 64.7% (inactive). The growth in the assay with UO-31 renal was 37.1% (inactive); in the assay with TK-10 renal, 82.1% (inactive); in the assay with ACHN renal, 49.5% (inactive); in the assay with CAKI-1 renal, 71.6% (inactive); with A498 renal it was 82.4% (inactive); with CCRF-CEM leukemia, 29.3% (inactive).

As to `O=C(c1ccc(Nc2nccc(NCCCNc3ccnc4cc(Cl)ccc34)n2)cc1)N1CCCCC1`, the growth in the assay with HCT-15 colon is 92.2% (inactive); with SNB-75 CNS, 90.5% (inactive); in the assay on SNB-19 CNS, 35% (inactive); in the assay on U251 CNS, 23% (inactive); in the assay on PC-3 prostate, 36.5% (inactive); with SK-MEL-5 melanoma, 43.7% (inactive). Moreover, the growth was 21.4% (inactive) in the assay on UACC-62 melanoma; -14.3% (active) in the assay with LOX IMVI melanoma; 64.5% (inactive) in the assay on SK-MEL-2 melanoma; 57% (inactive) with EKVX NSCLC; 34.3% (inactive) in the assay with SN12C renal; 82.3% (inactive) in the assay with UO-31 renal. The growth in the assay on TK-10 renal is 73.2% (inactive); in the assay with ACHN renal it was 79.9% (inactive); in the assay with A498 renal it was 69.1% (inactive); with CCRF-CEM leukemia it was 37.1% (inactive); in the assay with MOLT-4 leukemia it was 25.3% (inactive).

As to `COc1cc(OC)cc(-c2ccc(-c3ccc(C(=N)N)cn3)s2)c1`, the growth was 41.7% (inactive) in the assay on HCT-15 colon; 94.6% (inactive) with SNB-75 CNS; 92.1% (inactive) with SNB-19 CNS; 5.78% (active) with U251 CNS; 69.1% (inactive) in the assay with PC-3 prostate; 80.5% (inactive) in the assay on SK-MEL-5 melanoma. For the same molecule, the growth in the assay with UACC-62 melanoma was 98.2% (inactive); with SK-MEL-28 melanoma, 109% (inactive); with SK-MEL-2 melanoma, 104% (inactive); in the assay with EKVX NSCLC, 95.6% (inactive); in the assay with SN12C renal, 79.2% (inactive); in the assay with UO-31 renal, 94.2% (inactive). Also, the growth in the assay on TK-10 renal is 113% (inactive); in the assay on ACHN renal, 75% (inactive); in the assay with CAKI-1 renal, 69.8% (inactive); with A498 renal, 102% (inactive); in the assay on CCRF-CEM leukemia, 8.54% (active); with MOLT-4 leukemia it was 49.3% (inactive).

`Nc1nc2c(s1)CCc1cn(S(=O)(=O)c3ccccc3)cc1-2`: the growth in the assay on HCT-15 colon was 98.3% (inactive) and 99.3% (inactive); in the assay with SNB-75 CNS, 80.5% (inactive) and 89.9% (inactive); in the assay on SNB-19 CNS, 94.6% (inactive) and 97% (inactive); in the assay on U251 CNS it was 80.3% (inactive) and 97.7% (inactive); with PC-3 prostate, 75.6% (inactive) and 84.4% (inactive); with SK-MEL-5 melanoma, 90.1% (inactive) and 95% (inactive). For the same molecule, the growth in the assay with LOX IMVI melanoma was 84.1% (inactive) and 104% (inactive); in the assay with SK-MEL-28 melanoma it was 113% (inactive) and 104% (inactive); in the assay with SK-MEL-2 melanoma, 106% (inactive) and 99.1% (inactive); in the assay on EKVX NSCLC, 95.8% (inactive); in the assay with SN12C renal, 86.6% (inactive) and 93.5% (inactive); in the assay on UO-31 renal, 54.5% (inactive) and 84.5% (inactive). The growth is 108% (inactive) and 115% (inactive) in the assay on TK-10 renal; 95.9% (inactive) and 101% (inactive) in the assay on ACHN renal; 85.8% (inactive) and 101% (inactive) in the assay with CAKI-1 renal; 80% (inactive) and 73.5% (inactive) in the assay with A498 renal; 79.9% (inactive) and 79.3% (inactive) with CCRF-CEM leukemia; 84.3% (inactive) and 91.6% (inactive) with MOLT-4 leukemia.
